From PubChem BioAssay (NCATS) come the findings set out here.

Test [1] can be described thus: Cytotoxicity counterscreen for inhibitors of SARS-CoV-2 cell entry (AID 1645845). Further: nearly all actives have a fitted effect of over 50% in size. As to conditions: outcome: dose series up to 57.1 µM unless noted. The method, boiled down: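 Expi293F/hACE2 cells seeded overnight; cpd pin-transferred in DMSO, 1 h preincubation, + media, 48 h 37 C 5% CO2; ATPLite 1step luminescence; normalized to cells and no cells.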
A short description of test [2]: Primary qHTS to identify inhibitors of SARS-CoV-2 cell entry (AID 1645846). Further: nearly all actives have a fitted effect of over 45% in size. As to conditions: SARS-CoV-2 pseudovirus cell entry assay, luminescence; activity change, negative = inhibition: at 57.1 µM (top of the series) unless noted. Summed up:
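HEK293 cells stably expressing human ACE2, pre-treated 1 h with compound, then infected with MLV particles pseudotyped with Wuhan-Hu-1 spike (C-terminal 19-aa truncation). Luciferase luminescence after 48 h at 37 °C, normalised to spike PP and bald PP.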

Several values for one entry are separate records, joined by “and”; a condition that tells them apart may be missing. Equal entries are not always repeated. Inconclusive results are not listed. Activity calls are given as the source filed them. The call rests on the fitted dose curve.
Potency means the concentration at half of the fitted maximal effect.

As to `O=C(NC[C@H](O)CN1CCc2ccccc2C1)c1cc(NC2COC2)ncn1`, the Potency entry in test [1] is “inactive”. The activity change, negative = inhibition in test [2] was -13.5%.
In the case of `COc1ccnc2[nH]cc(C(=O)C(=O)N3CCN(C(=O)c4ccccc4)C[C@H]3C)c12`, the Potency result in test [1] was “inactive”. Besides, the activity change, negative = inhibition in test [2] is -5.46%.
With `COc1cc(-c2cn(C)c(=O)c3cnccc23)cc(OC)c1CN(C)C`, the Potency result in test [1] and in test [2] was “inactive” in each case.
With `N#Cc1ccc(N(Cc2ccc(Br)cc2)n2cnnc2)cc1`, in test [1], the Potency result is “inactive”. In test [2], the activity change, negative = inhibition was -18.8%.
In the case of `c1ccc(CNCc2ccc(CN3CCCNCCNCCCNCC3)cc2)nc1`, the Potency entry in test [1] is “inactive”. In addition, the activity change, negative = inhibition in test [2] was -7.13%.
The matching figures for `COc1ncc(Nc2ncc([C@H](C)N3CCN(S(C)(=O)=O)CC3)cc2-c2nc(C)nc(N)n2)cc1F`: “inactive” and -47.8%.
The like results for `CC(C)(O)C1CCC(Nc2ccc3ncc(-c4cccc(C(F)(F)F)c4)n3n2)CC1` (configuration not stated) were, in that order, “inactive” and -18.1%.
As for `OC(c1ccc(-c2ccc(CN3CCN(Cc4ccncc4)CC3)cc2)c(F)c1)(C(F)(F)F)C(F)(F)F`, the Potency entry in test [1] and in test [2] was “inactive” throughout.
`CC1c2cccc(O)c2C(O)=C2C(=O)C3(O)C(O)=C(C(N)=O)C(=O)C(N(C)C)C3C(O)C21` (configuration not stated): the Potency entry in test [1] was “inactive”. The activity change, negative = inhibition in test [2] is -15.9%.
On to `COc1cccc(-c2c(C)n(Cc3c(F)cccc3C(F)(F)F)c(=O)n(C[C@H](NCCCC(=O)O)c3ccccc3)c2=O)c1F`, for which the Potency result in test [1] was “inactive”. Also, the activity change, negative = inhibition in test [2] is -17.5% and -28.9%.
`COc1cc(-c2cn(C)c(=O)c3cnccc23)c(OC)cc1CN(C)C`: the Potency result in test [1] is “inactive”. Moreover, the activity change, negative = inhibition in test [2] is -18.5%.
For the molecule `CNc1nc(Nc2cnn([C@H]3CCN(C4COC4)C[C@@H]3F)c2Cl)ncc1C(F)(F)F`, the Potency result in test [1] and in test [2] was “inactive” each time.
On to `N#Cc1ccnc(N2C(=O)CC[C@H]2C(=O)N(c2cncc(F)c2)C(C(=O)NC2CC(F)(F)C2)c2ccccc2Cl)c1` (some centres not stated), for which, in test [1], the Potency result is “inactive”. In addition, the activity change, negative = inhibition in test [2] is -25.5%.
Consider `C=CC(=O)Nc1cc(N2CCN(CC)CC2)ccc1Nc1cc(N(C)C(=O)Nc2c(Cl)c(OC)cc(OC)c2Cl)ncn1`, for which, in test [1], the Potency entry was “inactive”. For the same molecule, the activity change, negative = inhibition in test [2] is -6.15%.
The matching figures for `C[C@]12CCC3[C@@H](CC[C@H]4NC(=O)C=C[C@]34C)[C@@H]1CC[C@@H]2C(=O)Nc1cc(C(F)(F)F)ccc1C(F)(F)F` (some centres not stated): “inactive” and -7.71%.
With `Cc1c(NC(=O)c2cc3c(s2)CCCC3)cccc1-c1cn(C)c(=O)c(Nc2ccc(C3C(=O)N(C)CCN3C)cc2)n1` (configuration not stated), the Potency entry in test [1] and in test [2] was “inactive” each time.
As for `C[C@@H](Oc1cc(C(=O)Nc2ccc(C(=O)N3CCN(C)CC3)cc2)nnc1N)c1c(Cl)ccc(F)c1Cl`, the Potency was 28.2 µM (active) in test [1] and 12.6 µM (active) in test [2].
Turning to `OC[C@H]1O[C@@H](S[C@@H]2O[C@H](CO)[C@H](O)[C@H](n3cc(-c4cccc(F)c4)nn3)[C@H]2O)[C@H](O)[C@@H](n2cc(-c3cccc(F)c3)nn2)[C@H]1O`, the Potency result in test [1] was “inactive”. Also, the activity change, negative = inhibition in test [2] turned out to be 2.64%.
The matching figures for `CC(C)(NS(=O)(=O)c1ccc2c(Cl)cnc(N=C(N)N)c2c1)C(=O)O`: “inactive” and 0.398%.
As to `CN(CCO)C1CCN(c2ccc(Nc3ncc4c5ccnc(F)c5n(C5CCCC5)c4n3)nc2)CC1`, the Potency result in test [1] is “inactive”. The activity change, negative = inhibition in test [2] is -15.6% [at 27.1 µM].
Regarding `COC(=O)N1CC2(CC2)C[C@H](C(=O)NO)[C@H]1C(=O)N1CCN(c2ccccc2)CC1`, in test [1], the Potency result was “inactive”. In addition, in test [2], the activity change, negative = inhibition was -12.3%.
The like results for `O=c1ccn([C@@H]2O[C@H](CO)[C@@H](O)[C@H]2O)c(=O)[nH]1` were, in that order, “inactive” and -16.1%.
The matching figures for `COc1ccccc1C(=O)Nc1cc2c(cc1N1CCCCC1)n(C)c(=O)n2C`: “inactive” and -21.1%.
Consider `O=C(O)c1cnn(-c2nc3cc(OC(F)(F)F)c(Cl)cc3[nH]2)c1`, for which the Potency result in test [1] and in test [2] was “inactive” throughout.
Regarding `CNC(=O)c1c(C)oc2cc(Oc3ncnc4cc(OC)c(OC)cc34)ccc12`, the Potency entry in test [1] and in test [2] was “inactive” in each case.
For `CC(=O)N1CCN(c2ccc(NC(=O)Cc3cnc(-c4ccnc(F)c4)c(C)c3)nc2)CC1`, in test [1], the Potency entry is “inactive”. Further, the activity change, negative = inhibition in test [2] turned out to be 0.388%.
The like results for `Fc1ccc(-c2nc(-c3ccccc3F)[nH]c2-c2ccncc2)cc1` were, in that order, “inactive” and -6.32%.
Consider `CC#Cc1cncc(-c2ccc3c(c2)[C@@]2(N=C(C)C(N)=N2)C2(CCC(OC)CC2)C3)c1` (some centres not stated), for which the Potency result in test [1] and in test [2] was “inactive” each time.
On to `O=C(NOCC(O)CO)c1ccc(F)c(F)c1Nc1ccc(I)cc1F` (configuration not stated), for which the Potency entry in test [1] is “inactive”. In addition, the activity change, negative = inhibition in test [2] is -21.5%.
For `COC1CCC(N2C(=O)CNc3ncc(-c4ccc(C(C)(C)O)nc4)nc32)CC1` (configuration not stated), the Potency in test [1] is 7.94 µM (active); in test [2], 15.8 µM (active).
The like results for `Cc1noc(-c2ccc(-c3ccc(C4(C(=O)O)CC4)cc3)cc2)c1NC(=O)O[C@H](C)c1ccccc1` were, in that order, “inactive” and 35.5 µM (active).
